In all, about 410,000 compounds went through this assay and about 2,000 (0.49%) were called active. Roughly 8% stayed inconclusive and do not appear here. Many of the other results were omitted from the sample, so actives are more common in it than they were. Unmarked numbers belong to inactive results. Calls follow the shape of the full dose curve; tested in HEK293 reporter line.
Potency is read from the fitted curve at half-maximal effect.

The test can be described thus: qHTS Assay for Foot and Mouth Disease Virus Antivirals: Primary Screen against the MLPCN compound library. Also: nearly all actives have a fitted effect of over 55% in size. Conditions: FMDV antiviral cell-based qHTS; series mostly up to 57.9 µM; activity, negative = inhibition: at the top concentration.
With `COc1ccccc1N1CCN(C(=O)c2ccccc2Oc2ccccc2)CC1`, the “activity, negative = inhibition” value was -42.1%.
On the same count and under the same terms, the result for `COc1ccc(-c2cc(-c3ccccc3O)[nH]n2)cc1` reads -68.9%.
As to `COc1cccc(-c2cn3nc4c(nc3n2)CCCC4)c1`, the Potency is 10 µM (active).
As to `c1csc(Cn2nnnc2CN2CCN(c3nc4ccccc4s3)CC2)c1`, the Potency is 17.8 µM (active).
On to `CCOC1=C2CN(S(=O)(=O)c3ccc(C)cc3)[C@H](c3ccccc3)C[C@@H]2N(S(=O)(=O)c2ccc(C)cc2)[C@H](c2cccc(C)c2)C1`, for which the “activity, negative = inhibition” value is -33.1%.
The same measure, in the same setting: the value for `COc1ccc(CN2CCNC(=O)C2CC(=O)NC2CCCC2)c(OC)c1` (stereo not given) was -15.3%; that for `CC(C(=O)Nc1cccc(C#N)c1)n1nc(-c2ccccc2)c2c(c1=O)CCCC2` (stereo not given) was -30.7%.
On to `CC(C)[C@@H](C(=O)N1CCN(Cc2ccc3c(c2)OCO3)CC1)n1nnc2ccccc2c1=O`, for which the “activity, negative = inhibition” value is -39.5%.
Same read-out and setting: the result for `COc1ccc(Nc2nc(N)nc(CN3CCN(c4ccccn4)CC3)n2)cc1` reads -45.2%.
For `Cc1ccc2c(c1)Cc1nc3ccccc3nc1-2`, the Potency was 14.1 µM (active).
As for `O=C(NC1CCC(=O)N(CCOc2ccccc2)CC1)OCc1ccccc1` (stereo not given), the “activity, negative = inhibition” value is -29%.
As to `CC(C)C(=O)N1CCN(c2nc(-c3ccccc3)c3c(c2C#N)CCCC3)CC1`, the Potency is 22.4 µM (active).
On to `CC(C)(C)OC(=O)C[C@@H]1C/C=C\C[C@@H](CC(=O)N[C@@H](CO)Cc2ccccc2)C(=O)NC[C@@H](c2ccccc2)OC1=O`, for which the “activity, negative = inhibition” value is -31.5%.
With `CC1=C/C(=C(/c2cc(C)c(O)c(Br)c2)c2ccccc2S(=O)(=O)O)C=C(Br)C1=O`, the Potency was 17.8 µM (active).
Turning to `O=C(NC1CC1)C1CCN(S(=O)(=O)c2cc([N+](=O)[O-])ccc2Cl)CC1`, the “activity, negative = inhibition” value is -11.8%.
Still for that read-out and setting: the result for `Cc1cc(C)c(NS(=O)(=O)c2ccc3c(c2)NC(=O)CC(=O)N3)c(C)c1` reads -32.6%; that for `CCc1nc2ccc(C(=O)Nc3cc(-c4ccccc4)ccc3OC)cn2c1N(C=O)CCC(C)C`, -32.4%; that for `CC(C)Oc1ccc(CN2CCC2(C)C(=O)Nc2cccc(Oc3ccccc3)c2)cc1` (stereo not given), -33.4%.
As to `Cc1ccc(CSCC(=O)N(C)CC(=O)Nc2c(Cl)cccc2Cl)cc1`, the “activity, negative = inhibition” value is -31.7%.
On the same count and under the same terms, the result for `CCCN(CCC)CCCNC(=O)C1CCCN(Cc2nc(-c3ccc(Cl)cc3)oc2C)C1` (stereo not given) reads -26.9%; that for `Cc1ccc2nc(NC(=O)c3cc(-c4ccco4)nc4ccccc34)sc2c1`, -32.7%; that for `CCCCn1c(=O)[nH]c(=O)c2c1nc(CN1C(=O)c3ccccc3S1(=O)=O)n2CCC`, -41.4%.
Turning to `CSc1ccccc1OCc1cc(C(=O)NCC(C)(C)N2CCOCC2)no1`, the “activity, negative = inhibition” value was -23.1%.
As to `O=C(Nc1ccc2c(c1)OCCO2)c1cccc2nc3ccccc3nc12`, the “activity, negative = inhibition” value was -34.5%.
Still for that read-out and setting: the value for `Cc1nnsc1C(=O)N/N=C/c1ccc2ccccc2c1O` was -41.2%; that for `COc1cc(NC(=O)c2noc3c2CCc2ccccc2-3)cc(OC)c1OC` was -31.7%.
The same measure, in the same setting: the result for `Cc1cc(OCc2nc(-c3ccncc3)no2)cc(C)c1Cl` reads -36.6%.
On the same count and under the same terms, the value for `O=C(NCCCCc1ccccc1)NC[C@@H]1CC[C@@H](Cc2ccc(-c3ccccc3)cc2)O1` was -31.2%.
Turning to `O=C(Nc1ccc(N2CCOCC2)cc1)c1cnccn1`, the Potency was 12.6 µM (active).
Consider `CCN(CC)c1ccc2c(Cl)c(Br)c(=O)oc2c1`, for which the Potency was 31.6 µM (active).
Take `COc1ccc(Nc2ccc(N3C(=O)CC(C)C3=O)cc2[N+](=O)[O-])cn1` (stereo not given): the “activity, negative = inhibition” value is -35.4%.
Take `O=C(CCCc1nc(-c2ccc(Cl)cc2)no1)NC1CCCC1`: the “activity, negative = inhibition” value was -49.9%.
For the compound `CCOc1ccccc1N1CCN(CC(=O)Nc2ccccc2C(=O)NC2CC2)CC1`, the “activity, negative = inhibition” value is -36.1%.
On the same count and under the same terms, the result for `Cc1cc(NC(=O)c2ccc3c(c2)OCO3)ccc1NC(=O)c1ccccc1` reads -94.1%; that for `COc1cccc(/C=N/Nc2ccc(C(=O)O)cc2)c1O`, -103%.
`CCc1c(C)c2ccc(O)c(CN3CCN(c4ccccc4)CC3)c2oc1=O`: the “activity, negative = inhibition” value is -32.6%.
`O=C(CCCCn1c(=O)c2ccccc2n(CC(=O)Nc2cccc(F)c2)c1=O)NCc1ccccc1Cl`: the “activity, negative = inhibition” value was -35%.
The same measure, in the same setting: the result for `CCCn1c(NC(=O)CCNC(=O)c2ccccc2Cl)nc2ccccc21` reads -36%.
The same measure, in the same setting: the value for `COc1ccc(C)cc1NC(=O)C1CCN(S(=O)(=O)c2ccccc2)CC1` was -30.9%; that for `c1csc(CNc2ccc3c(c2)OCCO3)c1` was -50.6%.
Still for that read-out and setting: the result for `CN(c1ccc(C(=O)NCc2cccnc2)cc1)S(=O)(=O)c1ccc(Cl)cc1` reads -31.9%; that for `O=C(Nc1ccc(N2CCN(c3ccc(C(F)(F)F)cn3)CC2)nc1)c1cccs1`, -22%.
Turning to `O=C(Nc1ccc(Cl)cc1)Nc1ccccc1C(=O)O`, the Potency is 10 µM (active).
In the case of `COc1cc(C)c(-c2[nH]ncc2-c2csc(C)n2)c(O)c1`, the “activity, negative = inhibition” value was -38.2%.
As to `CCCc1nn2cc(-c3ccc(C)c(C)c3)nc2s1`, the Potency was 14.1 µM (active).
On to `O=C1CC(c2ccco2)CC(O)=C1C=NCCN1CCN(C(=O)Nc2ccc(Cl)cc2)CC1` (stereo not given), for which the “activity, negative = inhibition” value is -33.6%.
Consider `CC(C)(C)OC(=O)N1CCCC(C(=O)Nc2cccc(C(=O)NCc3ccccc3)c2)C1` (stereo not given), for which the “activity, negative = inhibition” value is -40.2%.
For the compound `Cc1ccc(-c2nc(C)c(C(=O)O)s2)cc1`, the Potency was 25.1 µM (active).
With `COC(=O)c1c(C)oc(C)c1S(=O)(=O)NCC1CC1`, the “activity, negative = inhibition” value was 128%.
On the same count and under the same terms, the result for `O=C(CCCOc1ccc(Cl)cc1)NCC1CCCO1` (stereo not given) reads -30.2%.
Same read-out and setting: the value for `Cc1ccc(NC(=S)Nc2ccc3[nH]c(=O)[nH]c3c2)cc1` was -37.6%; that for `CC1(Cc2cc(Cl)ccc2C(F)(F)F)C(=O)Nc2c(Cl)cccc21` (stereo not given) was -32.7%.
Consider `CCC(=O)N1CCc2cc(Br)cc(S(=O)(=O)CCC(=O)NCc3ccccc3OC)c21`, for which the “activity, negative = inhibition” value is -75.9%.
Same read-out and setting: the result for `CCCCn1c(=O)c(CCC(=O)OC(C)C(=O)Nc2cccc(Cl)c2Cl)nc2ccccc21` (stereo not given) reads -31.2%; that for `O=C(CN1CCN(c2ccccn2)CC1)Nc1cccc(C(F)(F)F)c1`, -43.4%; that for `CCc1noc(C)c1C(=O)Nc1nc(-c2ccc(Cl)cc2Cl)c(C)s1`, -34.7%.
Still for that read-out and setting: the result for `Cc1ccc2c(c1)-c1c(cnn1CC(=O)N(Cc1ccco1)C1CCCCC1)CO2` reads -31.6%.
The same measure, in the same setting: the result for `Cc1oc(-c2ccccc2F)nc1CS(=O)(=O)CC(=O)NC1CCCC(C)C1C` (stereo not given) reads -30.8%.
In the case of `CC1Cc2ccccc2N1c1ncnc(N)c1[N+](=O)[O-]` (stereo not given), the “activity, negative = inhibition” value was -21.1%.
Still for that read-out and setting: the result for `O=C(COC(=O)/C=C/c1cccs1)Nc1ccc(Cl)cc1F` reads -22.2%; that for `COC(OC)C12c3ccccc3C(c3ccccc31)C1C(=O)N(c3cccnc3)C(=O)C12` (stereo not given), -32.8%.
Same read-out and setting: the result for `COc1ccccc1N1CCN(c2ncnc3c2cnn3-c2ccc(C)cc2)CC1` reads -32.8%.
Same read-out and setting: the value for `CC(=O)Nc1scc(C)c1-c1nc2ccccc2s1` was -32.6%.
With `COC(=O)c1nnn(-c2nonc2N)c1CSc1nc2ccccc2s1`, the “activity, negative = inhibition” value was -35.5%.
Consider `COc1ccc(-c2nc(NC(=O)c3[nH]c(C)c(C(C)=O)c3C)sc2C)cc1`, for which the Potency was 28.2 µM (active).
Take `COc1ccccc1N1CCN(c2nc(CNC(=O)c3sc(C)nc3C)nc3ccccc23)CC1`: the “activity, negative = inhibition” value is -13.5%.
As for `Cc1ccc(S(=O)(=O)N(C)C)cc1NC(=O)COc1cccc(-n2cnnn2)c1`, the “activity, negative = inhibition” value was -30.7%.
The same measure, in the same setting: the value for `Cc1ccc(CN2CCc3nc(N4CCN(c5ccccc5F)CC4)ncc3C2)s1` was -43.3%; that for `COc1ccc(C)cc1NC(=O)/C=C/c1ccc(OC)c(S(=O)(=O)N2CCOCC2)c1` was -31.7%.
Regarding `Cc1ccc(S(=O)(=O)N2CCN(C(=O)/C=C/c3ccccc3)CC2)cc1C`, the “activity, negative = inhibition” value was -31.7%.
On to `CN(CCC#N)c1ccc(/C=C(\C#N)c2ccccn2)cc1`, for which the Potency was 14.1 µM (active).
In the case of `CCn1nc(-c2ccccc2)c2nc3ccccc3nc21`, the “activity, negative = inhibition” value was -34.2%.
For the compound `O=C(NCc1ccccn1)c1ccccc1OCc1ccc(Cl)cc1Cl`, the “activity, negative = inhibition” value is -31.9%.
Still for that read-out and setting: the value for `CC12CN(C(=O)c3ccco3)CC(c3ccccc3)(CN(C(=O)c3ccco3)C1)C2=O` was -31%.
The same measure, in the same setting: the value for `Cc1ccc(-n2ncc3c(N4CCCCC4)ncnc32)cc1` was -57.3%.
For `CN(C)c1cccc(F)c1C(=O)NC(=O)Nc1ccc(Cl)cc1`, the “activity, negative = inhibition” value is -36.3%.
Take `O=C(c1ccc(=O)n(Cc2ccccc2)n1)N1CCN(C/C=C/c2ccccc2)CC1`: the Potency was 15.8 µM (active).
`O=c1nc(N/N=C/C=C/c2ccccc2)cn[nH]1`: the Potency is 14.1 µM (active).
For `Cc1cccc(N2CCN(C(=O)CCS(=O)(=O)c3ccc4c(c3)oc(=O)n4C)CC2)c1C`, the “activity, negative = inhibition” value was -34.5%.
Same read-out and setting: the value for `Cc1cccc(C)c1NC(=O)Cn1c(=O)n(Cc2ccco2)c(=O)c2ccc(C(=O)NC3CCCC3)cc21` was -30.3%; that for `Cc1[nH]c2ccccc2c1C(=O)CN1C(=O)C(=O)N(CCC2=CCCCC2)C1=O` was -31.7%.
Still for that read-out and setting: the value for `Cc1onc(-c2ccccc2)c1C(=O)n1nnc2ccccc21` was -36.4%; that for `CC(=O)N1CCc2cc(S(=O)(=O)CCC(=O)N3CCN(c4cc(C)ccc4C)CC3)ccc21` was -32.1%; that for `CCc1cc(C(=O)N2CCCC(C(=O)c3ccc(Cl)cc3)C2)no1` (stereo not given) was -42%.
As to `COc1cc(-c2cc(NC=O)c3ncc(-c4cccc(C(F)(F)F)c4)n3c2)cc(OC)c1OC`, the “activity, negative = inhibition” value was -31.8%.
On the same count and under the same terms, the value for `CC(C)(C)OC(=O)CNC(=O)c1[nH]cnc1C(=O)N[C@@H](CCCCNC(=O)OC(C)(C)C)C(=O)OC(C)(C)C` was -33.6%.
For `CC(=O)c1ccc(N2CCN(C(=O)CCCCn3c(=O)[nH]c4ccsc4c3=O)CC2)cc1`, the “activity, negative = inhibition” value was -34.1%.
Still for that read-out and setting: the result for `CCOc1ccc(CCNC(=O)c2ccc3c(c2)sc2nc(-c4ccc(F)cc4)cn23)cc1OCC` reads -32.6%.
On to `O=Cc1cc(Cl)ccc1OCCN1CCC(Cc2ccccc2)CC1`, for which the “activity, negative = inhibition” value was -35.1%.
On the same count and under the same terms, the value for `CC(=O)NC12CC3CC(C1)CC(C(=O)Oc1ccc(N(C)S(=O)(=O)c4cc(C)ccc4C)cc1)(C3)C2` was -36.6%.
Still for that read-out and setting: the value for `CCOC(=O)C1CCCN(S(=O)(=O)c2cc3c(cc2Cl)NC(=O)CO3)C1` (stereo not given) was -31%.
For `COc1ccccc1N/C=C/c1onc(C)c1[N+](=O)[O-]`, the Potency was 12.6 µM (active).
For the compound `CCOc1ccc(N(Cc2cc3cc(C)ccc3[nH]c2=O)C(=O)c2cccc(Cl)c2)cc1`, the “activity, negative = inhibition” value was -31.5%.
`Cn1c(-c2ccccc2)cc2onc(-c3ccccc3)c2c1=O`: the Potency was 8.91 µM (active).
As for `CC(=O)c1sc(NC(=O)C2COc3ccccc3O2)nc1C` (stereo not given), the Potency was 11.2 µM (active).
Consider `Cc1ccc(-c2cc(-c3ccccc3)cc(-c3ccccc3)[n+]2-c2ccccc2C(=O)O)cc1`, for which the “activity, negative = inhibition” value was -33.8%.
In the case of `COC(=O)C1=C(c2ccc(-c3ccccc3)c(F)c2)C[C@@H]2CC[C@H]1N2C(=O)NC1CCCCC1`, the “activity, negative = inhibition” value is -39.4%.
Same read-out and setting: the value for `Cc1cc(C)cc(NC(=S)N2CCN(C(=O)c3ccco3)CC2)c1` was -42.2%.
As for `N#C/C(=C\c1ccc(OCc2ccc(C(=O)O)cc2)cc1)C(=O)N1CCOCC1`, the Potency was 10 µM (active).
Consider `COc1ccccc1-c1nc(-c2ccccn2)no1`, for which the Potency is 14.1 µM (active).

For the origin of these results see PubChem BioAssay AID1347131 (National Center for Advancing Translational Sciences (NCATS), 2019).
